Results as given in PubChem BioAssay (EPA / NIEHS).
Activity calls are given as the source filed them. Rule for the calls: active = hit-call score of the fitted dose curve at least 0.9, where 1 is the maximum; inactive = score below 0.9.

Experiment: ATG_M_06_CIS: Attagene CIS-FACTORIAL HepG2 Assay for M06 Transcription Factor (Internal Marker) (AID 2282950)
Settings: HepG2 Attagene CIS-FACTORIAL M06 internal marker reporter; actives raise or lower the signal
Experimental: ATG_CIS is a cell-based, multiplexed-readout assay that uses HepG2, a human liver cell line, with measurements taken at 24 hours after chemical dosing in a 24-well plate.ATG_M_06_CIS is one of 52 assay component(s) measured or calculated from the ATG_CIS assay. It is designed to make measurements of mRNA induction, a form of inducible reporter, as detected with fluorescence intensity signals by Reverse transcription polymerase chain reaction (RT-PCR) and Capillary electrophoresis technology.Data from the assay component ATG_M_06_CIS was analyzed into 1 assay endpoint. This assay endpoint, ATG_M_06_CIS, was analyzed with bidirectional fitting relative to DMSO as the negative control and baseline of activity. Using a type of inducible reporter, measures of mRNA for gain or loss-of-signal activity can be used to understand the background control at the transcription factor-level as they relate to the gene . Furthermore, this assay endpoint can be referred to as a secondary readout, because this assay has produced multiple assay endpoints where this one serves a background control function. To generalize the intended target to other relatable targets, this assay endpoint is annotated to the background measurement intended target family, where the subfamily is internal marker.
Human liver HepG2 cells are transiently transfected with multiple reporter transcription units (MRTUs) in 6-well plates using FuGene 6 reagent (Roche; 3 ml FuGene/1 mg DNA). The MRTU constructs are regulated by a cis-regulating element (promoter). […] A major difference between the CIS and TRANS system is that in CIS activities of endogenous TFs are measured, whereas the TRANS assay evaluates changes in activities of exogenous, chimeric NR-Gal4 proteins. […] At the end of 24 hour incubation, total RNA was isolated using TriZol reagent (Invitrogen). The isolated RNA is then reverse-transcribed using oligo(dT) primer and Mo-MLV reverse transcriptase (Invitrogen) with DNAse I (Ambion) treatment for 30 min. The one-tenth of the produced cDNA was amplified by PCR using Taq DNA polymerase (Invitrogen) and two reporter sequence-specific primers. The PCR products were fluorescently labeled by primer extension with 6-arboxyfluorescein (6-FAM) 5'-labeled reporter sequence-specific primer (2 min at 95 C, 20 s at 68 C and 10 min at 72 C) and these products were digested with 5U of HpaI (New England Biolabs) for 2h at 37 C. The fragments were purified using Qiaquick PCR columns (Qiagen), analyzed on an ABI 3130xL genetic analyzer (Applied Biosystems) with peak positions identified by using a set of X-rhodamine (ROX)-labeled MapMarker1000 molecular weight standards (BioVentures). The raw capillary electrophoresis data was processed using Attagraph software (Attagene).

SMILES | outcome
CCOP(=S)(OCC)SCSC(C)(C)C | inactive
C[C@]12CCC(=O)C=C1CC[C@@H]1[C@@H]2CC[C@]2(C)C(=O)CC[C@@H]12 | inactive
O=C(NC(=O)c1c(F)cccc1F)Nc1cc(Cl)c(OC(F)(F)C(F)F)c(Cl)c1 | inactive
COc1ccc(O)c(C(C)(C)C)c1 | inactive
COS(=O)(=O)OC | inactive
ClC1=C(Cl)[C@]2(Cl)[C@@H]3[C@H]4C[C@H]([C@@H]5O[C@H]45)[C@@H]3[C@@]1(Cl)C2(Cl)Cl | inactive
c1cc2ccc3cccc4ccc(c1)c2c34 | inactive
O=C(O)C(F)(F)C(F)(F)C(F)(F)C(F)(F)C(F)(F)C(F)(F)C(F)(F)C(F)(F)F | inactive
Cc1cc2c3c(c1)C(c1ccccc1)=N[C@@H](NC(=O)c1ccncc1)C(=O)N3CC2 | inactive
Cc1ccccc1[N+](=O)[O-] | inactive
Sc1ccccc1 | inactive
CCC(C)(c1ccc(O)cc1)c1ccc(O)cc1 | inactive
Nn1cnnc1 | inactive
Oc1ccc(C(c2ccc(O)cc2)(C(F)(F)F)C(F)(F)F)cc1 | inactive
CCOCCOC(C)=O | inactive
c1ccc(-c2ccccc2)cc1 | inactive
Nc1ccc(-c2ccc(N)cc2)cc1 | inactive
CN(C)CCO | inactive
CCC(C)(CC)c1cc(NC(=O)c2c(OC)cccc2OC)on1 | inactive
CN(C)c1nc(=O)n(C2CCCCC2)c(=O)n1C | inactive

SMILES | outcome
CO/C=C(/C(=O)OC)c1ccccc1COc1cccc(C(F)(F)F)n1 | inactive
CCCCCCOC(=O)c1ccccc1C(=O)OCCCCCC | inactive
O=S(=O)(O)C(F)(F)C(F)(F)C(F)(F)C(F)(F)C(F)(F)C(F)(F)F | inactive
Cc1cc(-c2ccc(N)c(C)c2)ccc1N | inactive
O=C(O)C(F)(F)C(F)(F)C(F)(F)C(F)(F)C(F)(F)C(F)(F)C(F)(F)C(F)(F)C(F)(F)F | inactive
O=S(=O)(O)C(F)(F)C(F)(F)C(F)(F)C(F)(F)F | inactive
CCCCCCCCCc1ccc(O)cc1 | inactive
CCOC(=O)C(O)(c1ccc(Cl)cc1)c1ccc(Cl)cc1 | inactive
Oc1c(Cl)c(Cl)c(Cl)c(Cl)c1Cl | inactive
Cc1ccccc1CO[C@@H]1C[C@@]2(C(C)C)CC[C@]1(C)O2 | inactive
CCSC(=O)N(CC)C1CCCCC1 | inactive
CC(C)(O)C(=O)Nc1ccc([N+](=O)[O-])c(C(F)(F)F)c1 | inactive
O=C(NC(=O)c1cc(F)c(F)cc1Cl)Nc1cc(F)ccc1N1CCC(C(=O)O)CC1 | inactive
NS(=O)(=O)C(F)(F)C(F)(F)C(F)(F)C(F)(F)C(F)(F)C(F)(F)C(F)(F)C(F)(F)F | inactive
O=NN(c1ccccc1)c1ccccc1 | inactive
Clc1ccc(Cl)cc1 | inactive
O=C(N[C@H]1CN2CCC1CC2)c1cc2ccoc2cn1 | inactive
N#Cc1ccc(N(CC(N)=O)CC(F)(F)F)cc1C(F)(F)F | inactive
CC(C)(c1ccccc1)c1ccc(O)cc1 | inactive
C[C@]12CCC(=O)C=C1CC[C@@H]1[C@@H]2CC[C@@]2(C)[C@H]1CC[C@]2(C)O | inactive
